The full list was thinned out, with hits kept by preference.
Pf Dd2 inh: inhibitors of Plasmodium falciparum Dd2 growth; AID 1347417; Potency, µM (highest dose often 28.9 µM), actives largely listed as inhibitors; 120,000 compounds, 4.3% hits; P. falciparum Dd2 growth, SYBR Green, 72 h; active means well fitted inhibition curve with a large enough effect; further: nearly all actives have a fitted effect of over 65% in size
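Readout: SYBR Green fluorescence, 485 nm excitation, 535 nm emission, after ~16 h lysis at 37C. Before that, Dd2-infected red cells (2.5% hematocrit) grew 72 h with compound, 29 uM top final concentration.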
A number is an active result; . = inactive; [ ] = dose if it differs, or a comment.

SMILES	Pf Dd2 inh
Cc1cc(C)c(CNC(=O)c2cc(-c3ccccc3C)cc3c2OCCN3C(C)C)c(=O)[nH]1	.
O=C(NC1CCc2ccccc21)c1ccc(CN2C(=O)NC3(CCOCC3)C2=O)cc1 (stereo not drawn)	.
O=C(CN1C(=O)C(c2ccccc2)=NC12CCCC2)NCCC1=CCCCC1	.
Clc1ccc(-c2cnc([C@@H]3COCCN3Cc3cnc[nH]3)[nH]2)cc1	.
COc1ccc(OC)c(CN2CCNc3cnc(Nc4ccccc4)cc3C2)c1	.
Cc1cc(C)c([S+](=O)([O-])c2nnn3c2nc(N2CCC(F)CC2)c2ccccc23)c(C)c1	11µM
COC(=O)[C@@H]1Cc2ncn(Cc3ccccc3)c2CN1S(=O)(=O)c1cccc(C(F)(F)F)c1	.
CC1=C[C@@H](CNC(=O)C2CCC2)[C@H](C(C)C)C[C@H]1Cc1nc2ccc(F)cc2[nH]1	11µM
CCOc1ccc(-c2cccc(NS(=O)(=O)c3ccc(F)cc3F)c2)nn1	.[0.594 µM]
CCCOc1ccccc1C(=O)N1CC[C@H](N(C)C)[C@H](CCC(=O)O)C1	.
CCc1nc(-c2c3n(c(=O)n(Cc4ccccc4C)c2=O)CCCCC3)no1	.
Cn1ncc2c(N3CCN(c4cccc(Cl)c4)CC3)ncnc21	.
CN(Cc1ccccc1)Cc1cc(C[C@@H]2CC[C@H](O)[C@@H](CNCc3ccccc3)O2)no1	1.8µM
CCCCN(CCCC)CCNC(=O)CN1C(=O)CSc2ccc(S(=O)(=O)N3CCCCC3)cc21	.
CCCCn1cc(S(=O)(=O)c2cc(C)ccc2C)c(=O)c2cc(F)c(N3CCC(C)CC3)cc21	.
CCOC(=O)C1=C(C)N(Cc2ccc(C(=O)N3CCCCC3)cc2)C(=O)CC1c1cccc(C)c1 (stereo not drawn)	5.01µM
COC[C@H]1NC(=O)CC[C@H]1C(=O)N1CCN(c2ccccc2F)CC1	.
Cc1ccc(C(=O)N2CCc3sc(C(=O)NCc4ccc(N(C)C)cc4)cc3C2)cc1	.
COc1ccc(CNC(=O)C2CN(S(=O)(=O)C3CC3)CC23CCCCC3)c(OC)c1 (stereo not drawn)	.
CCc1nc2c(c(-c3ccc(Cl)cc3)n1)CN(C(=O)COC)CC2	.
O=C(c1cccnc1)N1CCCCCCn2c(nnc2-c2ccc(F)cc2)CC1	.
Cc1ccc(C)c(NC(=O)Cn2cc(S(=O)(=O)Cc3cccc(Cl)c3)c3ccccc32)c1	.
CCN(Cc1cccc(OCCO)c1)CC1CCCN(CCc2cccc(OC)c2)C1 (stereo not drawn)	10µM
CCc1ccccc1NC(=O)Nc1cccc(-c2ccc(N3CCOCC3)nn2)c1	.
Cc1ccc(NC(=O)Cn2c(N3CCCCC3)nc(C)c(C)c2=O)c(Cl)c1	.
SMILES	Pf Dd2 inh
CN(C)c1ccc2ncc(Nc3cc(F)cc(N4CCOCC4)c3)n2n1	10µM
Cc1ccc2oc(C(=O)Nc3ccc(S(=O)(=O)N4CCCC(C)C4)cc3)cc(=O)c2c1 (stereo not drawn)	.
CS(=O)(=O)N[C@@H]1C[C@H](Cn2cc(C3CC3)nn2)[C@@H](O)[C@H]1O	.
CN(C)C[C@H]1O[C@H](Cc2cc(CN(C)Cc3ccccc3)on2)CC[C@@H]1O	.
O=C(O)C[C@@H]1CCN(C(=O)C2CCCCC2)C[C@@H]1CCN1CCN(c2ccc(F)cc2)CC1	.
COc1cccc(NC(=O)c2ccc3c(c2)NC(C)(COCCN(C)C)CO3)c1 (stereo not drawn)	.
Fc1ccc(-c2cnc([C@@H]3COCCN3Cc3cccnc3)[nH]2)cc1	.
O=C(C1CC1)N1CCN(C2CCN(Cc3cccnc3)C2=O)CC1 (stereo not drawn)	.
CCc1ccc(CNC(=O)c2nnn3cc(C)[nH]c(=O)c23)cc1	7.94µM
COc1ccc(-c2noc(-c3cccn3CC(=O)Nc3cccc(C)c3)n2)cc1F	.
CCCN1C(=O)c2[nH]nc(-c3ccc(F)cc3)c2C1c1ccccn1 (stereo not drawn)	.
Cc1ccc(-c2cc(C(=O)O)n(C)c2)cc1	.
CC(CCc1ccccc1)NC(=O)Cn1ncc2c3ccccc3n(Cc3cccc(Cl)c3)c2c1=O (stereo not drawn)	.
COc1cc(OC)cc(C(=O)N2CCCN(c3cc(-c4ccc(C)c(C)c4)[nH]n3)CC2)c1	11.2µM
CCc1ccccc1NC(=O)Cn1c(C)cc2nc3n(c(=O)c21)CCCC3	.
O=C(Nc1ccccc1F)N1CC(Oc2cccc(-c3nc(-c4ccccc4)no3)c2)C1	.[5.79 µM]
COc1ccc(NC(=O)CSC2=Nc3ccccc3C3=NC(CCC(=O)NC4CCCCC4)C(=O)N23)cc1 (stereo not drawn)	.
O=C(c1ccc2c(c1)OCO2)N1CCn2c(nn(-c3cccc(Cl)c3)c2=O)C1	.
OCC#Cc1ccc(CN2CCC3(CCNCC3)C2)cc1	.
CC(C)(O)c1cn(C[C@H]2CC3CCN2C[C@@H]3C(=O)NCc2ccco2)nn1 (stereo partly drawn)	.
Cc1nn(-c2ccc(F)cc2)c(Oc2cccc(F)c2)c1CCC(=O)NCC1CC1	.
O=C(C[C@@H]1O[C@H](CNCc2cccc(Cl)c2)[C@@H](O)[C@H]1O)Nc1ccccc1	.
CCOc1ccccc1CN1CCc2nc(N3CCN(c4ccccc4F)CC3)ncc2C1	8.9µM
NC(=O)COc1ccccc1CN(Cc1ccsc1)CC1CCCO1 (stereo not drawn)	.
O=C(NCc1ccccc1)c1ccc(CSc2nc3cccnc3n2Cc2ccccc2)cc1	.
SMILES	Pf Dd2 inh
O=C(Nc1sc2c(c1C(=O)Nc1ccc(Cl)cc1)CCCC2)c1cccs1	.
O=C(CSCc1ccc(F)cc1)N1CCN(c2ccccc2F)CC1	.
COc1cccc(C(=O)NC[C@@H]2CC[C@H]3C[C@@H]2C3(C)C)c1	11.2µM
Cc1cccc(C(=O)NCc2nnc3cc(-c4nc(C)no4)ccn23)c1	.
O=C1NCCCCCCN(C(=O)c2ccccn2)[C@H]2CCC[C@@H]12	.
Nc1nccc(N2C[C@H]3CN(C(=O)C4CCC4)C[C@@]3(C(=O)O)C2)n1	.
COc1ccc(C(=O)N[C@@H]2CCC[C@@H]2C(=O)NCCN(C)C)cc1	.
O=S(=O)(c1cccs1)N1CC(c2noc(C3CCCN3CC3CC3)n2)C1 (stereo not drawn)	2.82µM
COc1c[nH]c(CN2CCCC(CCc3ccccc3C(F)(F)F)C2)cc1=O (stereo not drawn)	8.9µM
O=C(Nc1cc(F)cc(F)c1)N1CCCC2(C1)Nc1cccnc1NC2=NC1CCCC1 (stereo not drawn)	.[5.79 µM]
Cc1nnc(C2CCCCCN2[S+](=O)([O-])c2cc(F)ccc2C)o1 (stereo not drawn)	.
COc1ccc2[nH]c(=O)c(CN3CCOC(CN)C3)cc2c1 (stereo not drawn)	.
CCC(=O)Nc1ccc(OCC(=O)N(CC)CC2CCOCC2)cc1	.
COCc1nc2nc(-c3ccccc3)c(Nc3ccc(F)c(OC)c3)cc2n1C	.
CC1=C(C(=O)N(C)C)C(c2ccc(Cl)cc2)N2C(CC(=O)NCc3ccccc3)=CSC2=N1 (stereo not drawn)	.
COc1ccc(NC(=O)N2CCC(Cc3noc(C4CC4)n3)C2)cc1 (stereo not drawn)	.
COCc1cc(C[C@@H]2CC[C@H](O)[C@@H](CNCc3cccc(OC)c3)O2)no1	.
C#CCn1c(=O)n(-c2cccc(Cl)c2C)c(=O)c2c3c(sc21)CN(C(C)=O)CC3	.
CCCSc1ncc(CN2CCCC(c3nnc(CN(C)C)n3C)C2)cn1 (stereo not drawn)	.
CCc1nc2c(c(-c3ccc(Cl)cc3)n1)CN(C(=O)Cc1cccc(Cl)c1)CC2	4.5µM

Bioassay records as filed in PubChem.
